For 40 compounds, activity change, negative = cytotoxic and Potency results are on record in PubChem BioAssay (Tox21).

The structures appear in SMILES notation. Results filed as inconclusive are left out. Entries that show only a call come without a potency. Active and inactive are the calls of the source. The call rests on the fitted dose curve; in most records, active means well fitted cell-killing curve with a large enough effect in the repeat runs; inconclusive means weak or mixed curves; inactive means flat fitted curve, though single readings scatter.

This assay can be described thus: qHTS RealTime-Glo MT Cell Viability Assay in HepG2 cells - 16 hour (AID 1224885). Further: nearly all actives have a fitted effect of over 50% in size. As to conditions: RealTime-Glo luminescence; series mostly up to 76.8 µM. The text has this:
U.S. Tox21 Program National Center for Advancing Translational Sciences [NCATS] NIH Chemical Genomics Center [NCGC] U.S. Environmental Protection Agency [EPA] National Institutes of Environmental Health Sciences [NIEHS] National Toxicology Program [NTP] U.S. Food and Drug Administration [FDA] Tox21 Assay Overview: Measure of cell viability is critical in the cell-base assay. Analysis of cell viability is necessary for the characterization of cell responses to cytotoxic drugs and environmental stress. A RealTime-Glo MT Cell Viability Assay to monitor cell viability in real time of continues cell culture during 40 hours of compound treatment was used to screen Tox21 10K library compounds in HepG2 cells. The RealTime-Glo MT Cell Viability Assay is a nonlytic, homogeneous, bioluminescent method to measure cell viability in real time using a simple, plate-based method. The assay involves adding NanoLuc luciferase and a cell-permeant prosubstrate to cells in culture. Viable cells reduce the proprietary prosubstrate to generate a substrate for NanoLuc luciferase. This substrate diffuses from cells into the surrounding culture medium, where it is rapidly used by the NanoLuc Enzyme to produce a luminescent signal. The signal correlates with the number of viable cells, making the assay well suited for cytotoxicity studies.
Tox21 Assay Protocol Summary: The mixture of HepG2 cell suspension and reagents were dispensed at 600cells/6 ul/well in 1536-well tissue culture treated black solid bottom plates using a Multidrop dispenser. After the assay plates were incubated at a 37 C/5% CO2 incubator for 5 hours, 23 nL of compounds dissolved in DMSO, positive and negative controls was transferred to the assay plate by a pintool work station. The plates were incubated at 37 C for 40 hours. The luminescence intensity were measured at 0h, 8h, 16h, 24h, 32h and 40h time points using ViewLux plate reader during compound treatment.
`CC1=C(C(=O)O)N2C(=O)[C@@H](N)[C@H]2SC1`: the activity change, negative = cytotoxic was 0.0678% [at 15.8 µM] (inactive). With `CN1C(=S)CN=C(c2ccccc2)c2cc(Cl)ccc21`, the Potency entry was “inactive”. The same measure, in the same setting: in the case of `O=CNC(N1CCN(C(NC=O)C(Cl)(Cl)Cl)CC1)C(Cl)(Cl)Cl` (stereo not given) it was “inactive”; in that of `COP(N)(=S)Oc1ccccc1C(=O)OC(C)C` (stereo not given), “inactive”. Still for that read-out and setting: the result for `O=C(N[C@H]1CN2CCC1CC2)c1cc2ccoc2cn1` reads “inactive”; that for `CCOC(=O)NC(=S)Nc1ccccc1NC(=S)NC(=O)OCC`, “inactive”. With `O=C1c2ccccc2C(=O)c2ccccc21`, the activity change, negative = cytotoxic was 1.58% [at 15.8 µM] (inactive).

In the case of `CCCSC(=O)N(CCC)CCC`, the Potency entry is “inactive”. On the same count and under the same terms, in the case of `CC(C(=O)c1ccccc1)N(C)C` (stereo not given) it was “inactive”; in that of `Oc1c(Cl)cccc1Cl`, “inactive”; in that of `O=c1oc2ccccc2c(O)c1C1CCCc2ccccc21` (stereo not given), “inactive”. Still for that read-out and setting: in the case of `O=C(O)c1ccc2[nH]cc(CCCCN3CC=C(c4ccccc4)CC3)c2c1` it was “inactive”; in that of `N#CCNCC#N`, “inactive”; in that of `CSc1ccc(C(=O)C(C)(C)N2CCOCC2)cc1`, “inactive”. The same measure, in the same setting: in the case of `CCCCc1c(C)nc(NCC)[nH]c1=O` it was “inactive”; in that of `NC(=O)c1cc([N+](=O)[O-])cc([N+](=O)[O-])c1`, “inactive”; in that of `Cc1ncc(CNC(=O)N(CCCl)N=O)c(N)n1`, “inactive”.

As for `O=NN1CCN(N=O)CC1`, the Potency result was “inactive”. Still for that read-out and setting: the result for `CC1(C(=O)Nc2ccc(O)c(Cl)c2Cl)CCCCC1` reads “inactive”.

As for `OC(Cn1cncn1)(c1ccc(F)cc1)c1ccccc1F` (stereo not given), the Potency result was “inactive”. On the same count and under the same terms, the result for `Cc1cc(C)nc(Nc2ccccc2)n1` reads “inactive”; that for `c1cc2c(c(N3CCNCC3)c1)OCCO2`, “inactive”; that for `O=S(=O)(O)C(F)(F)C(F)(F)C(F)(F)C(F)(F)C(F)(F)C(F)(F)F`, “inactive”. The same measure, in the same setting: in the case of `CCCCc1ccc(O)cc1` it was “inactive”. The same measure, in the same setting: the result for `Nc1c(Br)cc([N+](=O)[O-])cc1[N+](=O)[O-]` reads “inactive”. On to `O=C1OC(c2ccc(O)c(S(=O)(=O)O)c2)(c2ccc(O)c(S(=O)(=O)O)c2)c2c(Br)c(Br)c(Br)c(Br)c21`, for which the Potency result was “inactive”. On the same count and under the same terms, in the case of `CC1=NNC(=O)N(/N=C/c2cccnc2)C1` it was “inactive”. With `CN1CCC(O)(c2ccc(F)cc2)C(C(=O)c2ccc(F)cc2)C1` (stereo not given), the Potency entry is “inactive”. On to `BrCCCCCCBr`, for which the Potency entry is “inactive”. Same read-out and setting: in the case of `ClC(Cl)C(Cl)Cl` it was “inactive”; in that of `NC1=NC(=O)C(c2ccccc2)O1` (stereo not given), “inactive”; in that of `Nc1cc2c3c(c1)C(c1ccccc1)=N[C@@H](NC(=O)c1cccnc1)C(=O)N3CC2`, “inactive”. Still for that read-out and setting: in the case of `C[C@]1(O)CC[C@H]2[C@@H]3CCC4=CC(=O)CC[C@]4(C)[C@@]3(F)[C@@H](O)C[C@@]21C` it was “inactive”; in that of `COC(=O)c1ccccc1S(=O)(=O)NC(=O)N(C)c1nc(C)nc(OC)n1`, “inactive”. Same read-out and setting: in the case of `CN(N=O)C(N)=O` it was “inactive”; in that of `CC(C)COP(=O)(OCC(C)C)OCC(C)C`, “inactive”. Take `OC(c1ccccc1)(c1ccccc1)C1CCNCC1`: the Potency entry is “inactive”. On the same count and under the same terms, in the case of `CC(C)CP(=S)(S)CC(C)C` it was “inactive”; in that of `OCCBr`, “inactive”. The same measure, in the same setting: in the case of `O=P(O)(Oc1ccccc1)Oc1ccccc1` it was “inactive”.
